Rows were chosen to be rich in hits. Some 2.9% of all compounds tested hit in one or more screens of this group.
TRPML1 inh – inhibitors of human TRPML1 channel. TRPML1-inducible cells, Ca2+ dye fluorescence, FDSS; active compounds read low; inhibition of EC80 agonist-evoked calcium signal. 390,000 compounds, 0.02% hits. AID 624415. activity change, negative = inhibition, % (test concentration not listed); in the data active = activity change below about -50%; inconclusive = between about -30% and that limit;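 also: stimulus is agonist 54-4 at its EC80 concentration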
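TRPML1-DL cells, Tet-induced overnight (~16 h, 37 °C) at 1,500 cells/well, were loaded with Ca8 no-wash dye plus quencher for 45-90 min at room temperature. Compounds were pinned during FDSS kinetic reading; agonist 54-4 at EC80 (4 uM final) then added.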
D3 ag – D3 dopamine receptor (human) agonism | P35462 | D3R DiscoveRx beta-arrestin cells, luminescence, 90 min | max activation, % | 410,000 compounds, 0.58% hits | AID 652048; in the data active = max activation above about 30%
Target sequence (P35462 whole entry, looked up): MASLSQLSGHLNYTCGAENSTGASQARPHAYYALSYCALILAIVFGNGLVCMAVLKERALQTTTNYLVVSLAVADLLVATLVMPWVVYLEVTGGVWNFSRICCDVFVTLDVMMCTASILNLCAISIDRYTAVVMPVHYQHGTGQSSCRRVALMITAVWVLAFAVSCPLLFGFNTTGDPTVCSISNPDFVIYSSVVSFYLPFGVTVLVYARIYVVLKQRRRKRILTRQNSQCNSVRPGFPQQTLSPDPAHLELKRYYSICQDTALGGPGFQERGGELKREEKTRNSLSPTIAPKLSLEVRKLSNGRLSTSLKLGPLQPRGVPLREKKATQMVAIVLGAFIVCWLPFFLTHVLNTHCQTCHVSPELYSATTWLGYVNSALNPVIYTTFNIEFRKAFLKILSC
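Agonist mode: compounds and dopamine controls were applied to plated cells for 90 min at 37 degrees C after an overnight attachment at 1500 cells/well. Luminescent read-out followed 30 - 60 minutes at room temperature with DiscoveRx detection reagent.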
TRPML1 agonist – human mucolipin-1 channel agonism; TRPML1-expressing cells, Ca2+ dye fluorescence, FDSS; activation, % (test concentration not listed); 410,000 compounds, 0.12% hits; AID 624414; in the data active = activation above about 50%; inconclusive = mostly about 30% to 49%
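Agonist activity was taken from a 110 s kinetic Ca2+ dye read on the FDSS after pinning compounds onto TRPML1-DL cells. The cells were seeded at 1,500/well with Tet inducer, incubated about 16 h, then dye-loaded at room temperature.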
D3 antag – D3 dopamine receptor (human) antagonism | P35462 | D3R cells, DiscoveRx beta-arrestin luminescence, antagonist mode; active compounds read low | max response, negative = inhibition, % | 360,000 compounds, 2.5% hits; in the data active = max response below about -50%; inconclusive = no clear call, values can overlap the other calls
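Cells plated overnight at 1500 cells/well, then exposed to library compounds with dopamine controls for 90 minutes at 37 degrees C. DiscoveRx reagent added for 30–60 minutes at room temperature; luminescence read, quantitative HTS format.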
Each line names hits and unclear results; the compound was inactive in the other large screens; ! = not active in a repeat.

CC(C)C(=O)Nc1nc2c(ncn2[C@H]2CC(O)[C@@H](CO)O2)c(=O)[nH]1 (some centres not stated)	none (no result: TRPML1 inh, D3 ag, D3 antag)
C=CCC1[C@H](C)[C@H]2[C@@H]3CC[C@@H](C3)[C@H]2CN1S(=O)(=O)c1ccc(C)cc1 (some centres not stated)	TRPML1 agonist 54
CO[C@H]1C[C@H](O[C@H]2[C@H](C)O[C@@H](O[C@@H]3/C(C)=C/C[C@@H]4C[C@@H](C[C@]5(C=C[C@H](C)[C@@H](C6CCCCC6)O5)O4)OC(=O)[C@@H]4C=C(C)[C@@H](O)[C@H]5OC/C(=C\C=C\[C@@H]3C)[C@]54O)C[C@@H]2OC)O[C@@H](C)[C@@H]1O	none (no result: TRPML1 inh, TRPML1 agonist, D3 antag)
CCCN(CCC)CCCNC(=O)c1cc2cc3ccc(OC)cc3nc2o1	D3 antag inconclusive
COc1ccc(N(C)C(=O)CCC(=O)Nc2ccc3nc(N4CCOCC4)cc(C)c3c2)c(OC)c1	D3 ag 35
C[C@@H]1CN([C@H](C)CO)C(=O)c2cc(C#CC3CCCCC3)cnc2O[C@H]1CN(C)Cc1cccnc1	none
Cn1c(=O)c(-c2ccccc2)cc2ccccc21	D3 ag 47
Cc1c(-c2csc(N)n2)cnn1C	D3 ag 42
O=C(CCn1c(=O)c2ccccc2n(CC(=O)Nc2ccc(F)cc2)c1=O)NCCc1ccccc1	none (no result: D3 antag)
Cc1cccc(N2CCN(CCNC(=O)c3cc4c(s3)CS(=O)(=O)C4)CC2)c1C	D3 ag 86
CC(C)Nc1nc(-c2ccccc2F)c2sc(-c3ccccc3)cc2n1	none (no result: TRPML1 inh)
CCOC(=O)c1oc2ccccc2c1NC(=O)c1ccccc1OC	D3 ag 50
CCOC(=O)c1nnc(-c2cccs2)nc1Oc1ccc(Cl)cc1	D3 antag -67
O=C(N/N=C/c1cc(Br)ccc1O)C(=O)Nc1ccccc1OC(F)(F)C(F)F	D3 ag 49
C=CCn1c2ccccc2c2nnc(SCCN3CCCCC3)nc21	D3 antag inconclusive (no result: TRPML1 inh, TRPML1 agonist)
COc1cccc(C2C(=O)N(C3CCCCC3)CC(=O)N2Cc2ccc(Cl)cc2)c1 (configuration not stated)	none (no result: D3 antag)
CC(Oc1ccccc1)C(=O)NC1CCN(Cc2ccccc2)CC1 (configuration not stated)	D3 antag -59
Oc1ccc(C[C@H]2CN([C@@H](Cc3ccccc3)CN3CCCC3CN3C(=S)NC[C@@H]3Cc3ccccc3)C(=S)N2CCc2ccccc2)cc1 (some centres not stated)	none (no result: TRPML1 inh)
O=C(NCCN1CCCCC1)Nc1cccc(C(F)(F)F)c1	D3 antag -57.6
Cc1ccccc1C(=O)c1cccn1CC(=O)NCCCN1CC(C)CC(C)C1 (configuration not stated)	none
Cc1ccc(CN2C(=O)C(=O)c3cc(C)ccc32)cc1	D3 antag -54
Cc1nn(CCCC(=O)NCCc2ccc(Cl)cc2)c(=O)c2c1sc1ccccc12	none (no result: D3 antag)
C/C(=N\NC(=O)c1ccccc1Cl)c1ccccn1	D3 antag inconclusive
CC(C)(c1cc(Br)c(O)c(Br)c1)c1cc(Br)c(O)c(Br)c1	D3 ag 30
CCn1c(CN2CCC(C)CC2)nc2cc(NC(=O)c3ccc([N+](=O)[O-])cc3)ccc21	D3 ag 60 (no result: D3 antag)
CCC(C)Sc1ccc(-c2nc3ccc(C)cn3c2NC2CCCCC2)cc1 (configuration not stated)	none
Cc1[nH]n(C(N)=S)c(=O)c1N=Nc1ccc(S(=O)(=O)N2CCCC2)cc1	D3 antag -78
O=[N+]([O-])c1cc(CN2CCCCCC2)ccc1O	D3 antag inconclusive
CCCCN1C(=O)C(=O)c2cc(Cl)ccc21	D3 antag -120
CC(C)c1ccc2c(c1)C(N1CCN(C)CC1)Cc1cccnc1S2 (configuration not stated)	D3 antag -104
Cc1ccc(N2C(=O)CS(=O)(=O)C23C(=O)N(Cc2ccccc2F)c2ccccc23)cc1Cl (configuration not stated)	none (no result: D3 antag)
CCOc1ccc(NC(=O)C(=O)NCC(c2cccnc2)N2CCc3ccccc32)cc1 (configuration not stated)	none (no result: D3 antag)
COc1ccc(C(=O)Oc2ccc3oc(=O)sc3c2)cc1	D3 antag -52
CCn1c(C(=O)N2CCCC(C(=O)N3CCN(c4ccccc4)CC3)C2)cc2sccc21 (configuration not stated)	TRPML1 inh inconclusive, TRPML1 agonist 61 (no result: D3 antag)
CCOC(=O)c1ccc(-n2c(=S)sc3c(=O)[nH]c(C)nc32)cc1	D3 ag 51
CCc1ccc(-n2c(=O)c3ccccc3n3c(=S)[nH]nc23)cc1	none
Cc1ccc(NC2=C/C(=N/S(=O)(=O)c3cccs3)c3ccccc3C2=O)cc1C	none
O=C(COc1ccc(F)cc1Br)Nc1ccccc1N1CCCC1	none
COc1ccc(C(CNC(=O)c2oc3ccc(OC)cc3c2C)N2CCCC2)cc1 (configuration not stated)	none
CCN1CCN(C(=O)c2ccc3c(c2)N(Cc2ccc(Cl)cc2)C(=O)c2ccccc2S3(=O)=O)CC1	none (no result: D3 antag)
COc1ccccc1N1CCN(CCCOc2ccc(F)cc2)CC1	D3 antag -91
COc1ccc(C(CC(=O)O)NC(=O)c2ccccc2)cc1OC (configuration not stated)	D3 antag -60
COc1ccc(C(=O)N(Cc2ccccc2)Cc2ccc(OC)c(COc3ccc(NC(C)=O)cc3)c2)cc1	none (no result: TRPML1 inh, D3 ag, D3 antag)
Cc1cc(C)c2c(=O)[nH]c(SCc3ccccc3C)nc2n1	D3 antag -66
COc1ccc(C(CNC(=O)c2oc3cc(Br)ccc3c2C)N2CCCCC2)cc1 (configuration not stated)	D3 antag -86
CN(C)CCN1CCN(C2CN(Cc3cn(Cc4cccc(C(F)(F)F)c4)nn3)S(=O)(=O)C2)CC1 (configuration not stated)	D3 antag -72 (no result: TRPML1 inh)
COc1ccc(CCNC(=O)CCn2c(=O)c3cccn3c3ccc(F)cc32)cc1OC	none (no result: D3 antag)
O=C(Nc1nc2ccccc2[nH]1)c1cccc(Cl)c1	none
O=[N+]([O-])c1ccc2c(c1)C=C/C2=C\c1ccc(C=S)cc1	none (no result: TRPML1 inh, D3 ag, D3 antag)
O=[N+]([O-])c1ccc(N2CCNCC2)cc1Sc1nc2ccccc2[nH]1	D3 antag -66
OC[C@H]1O[C@@H](O[C@H]2[C@H](O)[C@@H](O)[C@H](O)O[C@@H]2CO)[C@H](O)[C@@H](O)[C@@H]1O	none (no result: TRPML1 inh, TRPML1 agonist, D3 antag)
CN1\C(=C/C=C/C=C/C=[N+](C)C)C(C)(C)c2ccccc21	TRPML1 agonist 86
CN(C)C(CNc1ccc(S(C)(=O)=O)cc1[N+](=O)[O-])c1ccccc1 (configuration not stated)	D3 antag -64
Cc1cc(NCc2ccccc2)c2ccccc2n1	none
COc1ccc(/C=N/N2C(=O)CSC2=S)cc1Br	D3 ag 37
O[Si](CCCN1CCCCC1)(c1ccc(F)cc1)C1CCCCC1 (configuration not stated)	D3 antag -110
COc1ccc(C2Nc3ccc(NC(C)=O)cc3C(=O)N2Cc2cccc(Cl)c2)cc1COc1ccc(NC(C)=O)cc1 (configuration not stated)	none (no result: TRPML1 inh, D3 ag, D3 antag)
COc1cc(NC(=O)CSc2nc(C)c(C(=O)Nc3ccccc3)c(-c3ccc(OC)c(OC)c3)c2C#N)c(OC)cc1Cl	none (no result: D3 antag)
Cc1ccsc1C1C(C#N)=C(N)Oc2n[nH]c(C)c21 (configuration not stated)	none
Cc1ccc2[nH]c(CSc3nnc(NC(=O)COc4ccccc4)s3)cc(=O)c2c1	none (no result: D3 antag)
Cc1ccccc1NC1=C/C(=N\S(=O)(=O)c2cccs2)c2ccccc2C1=O	D3 antag -112
COc1ccc(C(=O)/C=C/Nc2ccc([N+](=O)[O-])cc2C)c(OC)c1	D3 ag 32
CC(=O)c1c(C)[nH]c(C(=O)OCC(=O)C(C)(C)C)c1C	none
Cc1ccc(C(=O)NCC(=O)OCC(=O)c2cccc3ccccc23)cc1	none (no result: TRPML1 inh, D3 ag, D3 antag)
CC1=CC(=O)C=C(C)C1=NOC(=O)c1cccc([N+](=O)[O-])c1	D3 antag -83
Cc1ccc(Cl)cc1N1CCN(S(=O)(=O)c2ccc3c(c2)CC(=O)N3C)CC1	D3 ag 69!
c1ccc(N=c2nc(-c3ccccc3)n(-c3ccccc3)s2)cc1	none (no result: TRPML1 inh, D3 ag, D3 antag)

Bioassay records as filed in PubChem BioAssay.
